Sampled rows, rich in hits. Any-hit rate of the full collection: about 3.9%.
HT1080 IDH1KD tx: qHTS for induction of synthetic lethality in tumor cells producing 2HG: qHTS for the HT-1080-IDH1KD cell line. Potency, µM (highest dose often 46.1 µM), usual class: cytotoxic. HT-1080 IDH1 knockdown viability, ATP luminescence, 48 h. 2% of 360,000 active
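Knockdown cells (IDH1KD HT-1080) received compounds 2 h after plating at 750 cells/well and were kept 48 h at 37 °C in 5% FBS RPMI. A CellTiter-Glo luminescence read gave % activity for curve fitting.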
S2 tox: Viability Counterscreen for Primary qHTS for Inhibitors of ATXN expression. S2 cells (HEK-293 line with an ATXN2-luciferase reporter) viability, CellTiter-Fluor protease fluorescence, 24 h. Potency, µM (doses to about 56.7 µM), hits mostly cytotoxic. 0.49% of 400,000 active. AID 651635, 2014; note: nearly all actives have a fitted effect of over 40% in size
HepG2 viability: qHTS for Inhibitors of TGF-b: Cytotox Counterscreen. HepG2 CAGA-GFP viability, ATP luminescence, 18 h. Potency, µM (doses to about 46.1 µM), hits mostly cytotoxic. 0.76% of 410,000 active. AID 588856, 2011
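CellTiter-Glo luminescence gave cytotoxicity after 18 hours at 37 degrees C. The cells were HepG2 CAGA-GFP in 1% FBS DMEM, stimulated with 500 pg/mL TGF-beta after compound addition. %Activity was normalised to no-cell wells (complete cell-killing) and DMSO (no toxicity), and curves were fitted and classified.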
TGFb inhibitor: qHTS for Inhibitors of TGF-b; HepG2 CAGA-GFP TGF-b/SMAD3 reporter, GFP fluorescence, 18 h; TGF-beta stimulated, 500 pg/mL final; Potency, µM (titrated, usually from 46.1 µM), most hits filed as inhibitors; 1.2% of 410,000 active; note: nearly all actives have a fitted effect of over 65% in size
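Inhibition was scored as loss of TGF-beta-induced (500 pg/mL final, 18 hours, 37 degrees C) GFP in HEPG2 cells carrying a CAGA-GFP reporter, in DMEM with 1% FBS. Well GFP was summed per cell; Activity was normalised to unstimulated and stimulated DMSO wells, then concentration-response fitting.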
HT1080-NT tox: qHTS for induction of synthetic lethality in tumor cells producing 2HG: qHTS for the HT-1080-NT fibrosarcoma cell line; HT-1080-NT fibrosarcoma viability, CellTiter-Glo ATP luminescence, 48 h; Potency, µM (highest dose often 46.1 µM), usual class: cytotoxic; 1.6% of 360,000 active;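 note: NT is the 2HG producing partner of a matched IDH1 knockdown line; nearly all actives have a fitted effect of over 55% in size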
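750 cells/well, RPMI + 5% FBS; 2 h settle, compound pin-transfer, 48 h at 37 degrees C. CellTiter-Glo 10 min RT, luminescence. Normalized to DMSO and media-only wells.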
ATXN2 expr inh: Primary qHTS for Inhibitors of ATXN expression; HEK-293 ATXN2-luciferase reporter, luminescence, 24 h; Potency, µM (highest dose often 57 µM), most hits filed as inhibitors; 0.72% of 360,000 active; note: nearly all actives have a fitted effect of over 55% in size
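ATXN2-luciferase reporter cells (luciferase flanked by upstream and downstream ATXN2 gene portions) were treated 24 h at 37 °C with compounds at up to 57 uM. SteadyGlo luminescence gave expression; GF-AFC fluorescence gave viability.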
A number is an active result; 0 = inactive; ? = inconclusive; - = no result shown; ! = a repeat was not active; [ ] = dose if it differs, or a comment. Calls come from the whole dose curve; as a rule, active = well fitted curve in the direction sought with a large enough effect; inconclusive = small, poorly fitted or top-dose-only effect, or another doubt; inactive = no such curve, though single readings can be large; an effect the other way counts as inactive or inconclusive.

SMILES | HT1080 IDH1KD tx | S2 tox | HepG2 viability | TGFb inhibitor | HT1080-NT tox | ATXN2 expr inh
COc1ccccc1C(=O)O/N=C(\N)c1ccccn1 | ? | 0 | 0 | ? | ? | ?
Cc1cccc(CNC(=O)c2c3n(c(C)cc2=O)-c2ccccc2SC(c2ccsc2)C3)n1 (stereo unspecified) | - | 0 | - | - | - | -
CCc1ncc(CN2CCCC(C(=O)Nc3cccc(-c4ccc(F)cc4)c3)C2)cn1 (stereo unspecified) | 0 | 0 | 0 | 0 | 0 | 0
COc1cc(/C=C2\NC(=S)N(C)C2=O)ccc1O | 0 | ? | 0 | 0 | 0 | 0
CCc1c(-c2cccc(Br)c2)ncn1Cc1cccc(-c2ccccc2)c1 | ? | - | - | - | 0 | -
Cc1ccc(NC(=O)c2cc(S(=O)(=O)NC3CCCCC3)ccc2F)cc1Cl | - | - | 10µM | 10µM | - | -
O=C(CCCC(=O)Nc1cccc(Br)c1)N/N=C/c1cc([N+](=O)[O-])ccc1O | ? | 0 | 0 | ? | 0 | ?
CCc1ccc(S(=O)(=O)Nc2cc3c(cc2C)n(C)c(=O)n3C)cc1 | 14.6µM | 0 | 0 | 0 | 16.4µM | -
CCOC(=O)c1sc(=S)n(C)c1NC(=O)c1ccc(C(C)(C)C)cc1 | 16µM | ? | 0 | ? | ? | 0
COc1cccc(CNC(=O)c2cc(C)nc3c2c(C)nn3-c2cccc(F)c2)c1 | - | 0 | 0 | 0 | - | 0
COC(=O)c1ccc(-n2ccnc2)cc1 | 0 | 0 | 0 | 0 | 0 | 0
COc1ccc(N=C2SCC(c3ccc([N+](=O)[O-])cc3)=NN2CCO)cc1 | ? | 0 | 0 | ? | ? | 0
CCCCCc1ccc(OCCC[n+]2ccccc2)c(CCCCC)c1 | 5.17µM | ? | 0 | ? | 3.66µM | ?
CC(=NNc1nc2ccccc2o1)c1ncccn1 | 1.16µM | ? | 0 | ? | ? | ?
Oc1ccc(Br)cc1-c1n[nH]c(=S)n1Cc1ccccc1 | 0 | 0 | 0 | 0 | 0 | 0
CCOC(=O)c1cnc2ccc(OC)cc2c1NCCc1ccc(OC)c(OC)c1 | 0 | ? | 0 | 16µM! | 0 | 28µM!
CN(C)/C=C\C(=C/C(=O)C(F)(F)F)Nc1ccccc1Oc1ccccc1 | 0 | 0 | 0 | ? | 0 | 0
Cc1cccc(NC(=O)C2CCCN(S(=O)(=O)c3ccc4c(c3)CCCC(=O)N4)C2)c1 (stereo unspecified) | - | ? | 0 | 0 | - | 0
CCOc1ccc2nc(NC(=O)c3ccccc3)sc2c1 | - | ? | 0 | 0 | - | 0
CCOC(=O)c1ccc(NC(=O)CN2C(=O)c3cccnc3Sc3ccccc32)cc1 | - | 0 | 0 | 0 | - | 0
CC(=O)Oc1ccc2ccccc2c1C(NC(=O)Cc1ccccc1)c1ccc(Cl)cc1 (stereo unspecified) | 18.4µM | ? | 0 | ? | ? | ?
COc1cccc(-c2cnc3c(NC(C)=O)cc(-c4ccccc4OC)cn23)c1 | ? | ? | 0 | 0 | ? | 0
N=c1n(CCN2CCCCC2)c2ccccc2n1CC(O)c1cccc(Br)c1 (stereo unspecified) | ? | ? | 0 | 0 | 23.1µM | ?
COc1ccccc1-c1nc(S(=O)(=O)c2ccccc2)c(N2CCC(C)CC2)o1 | - | ? | 0 | ? | - | 0
O=C(c1ccc(Br)cc1)C(CN1CCOCC1)c1ccccc1 (stereo unspecified) | 7.31µM | - | 0 | 11.2µM | 10.3µM | 26.7µM
SMILES | HT1080 IDH1KD tx | S2 tox | HepG2 viability | TGFb inhibitor | HT1080-NT tox | ATXN2 expr inh
CNC(=O)c1nnsc1S(=O)c1ccc(Cl)cc1 (stereo unspecified) | 23µM | ? | 0 | ? | 15µM | 0[11.3 µM]
Oc1cc(-c2ccncc2)cc2cccnc12 | - | 0 | 11.2µM | ? | - | 3.55µM
CC(C)(C)c1ccc(OCCn2c(CCNC(=O)C3CCCCC3)nc3ccccc32)cc1 | - | - | 0 | 20µM | - | -
CCOC(=O)c1cnc2c(C)c(Cl)ccc2c1N1CCN(CC)CC1 | 15µM | 0 | 0 | 0 | 15µM | 0
COc1cc([N+](=O)[O-])cc(/C=C2/SC(=S)N(Cc3ccccc3)C2=O)c1O | 0 | - | 0 | ? | 0 | -
Cc1ccc(S(=O)(=O)N(C)C)cc1NC(=S)NC(C)CCCC(C)C (stereo unspecified) | ? | 0 | 0 | 18µM | ? | 0
C/C(=N\NC(=O)c1ccc(C)cc1)c1c(C)[nH]n(-c2ccccc2)c1=O | 14.6µM | ? | 0 | ? | ? | -
Cc1ccc2occ(-c3cc(-c4ccc(F)cc4)nc4c3COc3ccc(F)cc3-4)c(=O)c2c1 | - | 0 | 0 | 0 | - | 0
CCN1CCc2c(sc(NC(=O)c3ccc(C(=O)c4ccccc4)cc3)c2C(N)=O)C1 | ? | 0 | 0 | ? | 21µM | 0
C/C(=N/Nc1ccc([N+](=O)[O-])cc1)c1ccc(C)cc1C | 0 | ? | 0 | 3.5µM | 0 | 0
O=C(Nc1cccc(Cl)c1)OCCOC(=O)Nc1cccc(Cl)c1 | 23µM | 0 | 0 | ? | ? | ?
COc1ccc(CNC(=O)[C@@H]2CC=C[C@@H]3CCN(Cc4ccc(OC)c(OC)c4)C(=O)[C@@H]32)cc1 | - | - | 0 | 0 | - | -
C=C1CC2(CC(c3ccccc3)OC(c3ccccc3)C2)OC1=O (stereo unspecified) | 16µM | - | 11µM | ? | ? | ?
N/C(Cc1ccc([N+](=O)[O-])cc1)=N\OC(=O)c1ccccc1Br | 0 | 0 | 0 | 0 | 0 | 0
Cc1ccccc1/C=C/c1nc2ccccc2c(=O)[nH]1 | 0 | - | 0 | 0 | 0 | ?
COc1cc(/C=N/Nc2cc(C)nc(NS(=O)(=O)c3ccc(C)cc3)n2)ccc1O | ? | 0 | 0 | 0 | 0 | 0
O=C(NNC1=C(C(=O)C(F)(F)F)CCC1)c1ccc(Cl)cc1 | 7.9µM | ? | 10µM | 11µM | ? | ?
Cc1ccsc1/C=N/NC(=O)c1ccc2c(c1)OCCO2 | 0 | 0 | 0 | 0 | 0 | 0
Cc1ccccc1C1(CC(=O)N2CCOCC2)CC(=O)N(Cc2cccnc2)C1=O (stereo unspecified) | - | 0 | - | - | - | -
Cc1cc(C(=O)NCC2CCC3(CCN(Cc4cccc(F)c4F)CC3)O2)n(C)n1 (stereo unspecified) | - | 0 | - | - | - | -
CCOc1ccccc1N(CC)C(=O)c1cc2c(=O)[nH]c3ccc(C)cc3c2s1 | - | 0 | 0 | 0 | - | 0
